According to PubChem BioAssay (Tox21):
Inconclusive results are not listed. Activity calls are given as the source filed them. Calls come from the whole dose curve; as a rule, active = well fitted activation curve with a large enough effect in the signal ratio in the repeat runs (not every such curve was filed as active); inconclusive = weak or mixed curves; inactive = flat fitted curve, though single readings scatter; the % refers to the signal ratio.

Experiment: p53 small molecule agonists, cell-based qHTS assay (AID 1963582)
Conditions: HCT-116 p53RE-bla reporter, beta-lactamase FRET ratio, 16 h; series mostly up to 66 µM; activation: at the top concentration
Excerpt: National Center for Advancing Translational Sciences [NCATS]
Division of Preclinical Innovation [DPI]
U.S. Environmental Protection Agency [EPA]
National Institutes of Environmental Health Sciences [NIEHS]
National Toxicology Program [NTP]
U.S. Food and Drug Administration [FDA]
p53, a tumor suppressor protein, is activated following cellular insult, including DNA damage and other cellular stresses. The activation of p53 regulates cell fate by inducing DNA repair, cell cycle arrest, apoptosis, or cellular senescence. The activation of p53, therefore, is a good indicator of DNA damage and other cellular stresses. […] The activation of the reporter gene under culture conditions can be detected by fluorescence intensity. This cell line was used to screen the Tox21 10K compound library in a 1536-well plate format and to identify agonists that activate the p53 signaling pathway.
Tox21 Assay Protocol Summary:
The p53RE-bla cells were dispensed at 4,000 cells/5 ul/well in 1536-well black wall/clear bottom plates using a Multidrop dispenser. After the assay plates were incubated at a 37 C/5% CO2 incubator for 5 hours, 23 nL of compounds dissolved in DMSO, positive controls or DMSO only was transferred to the assay plate by a pin tool. The plates were incubated at 37 C for 16 hours. After 1 uL of LiveBLAzerTM B/G FRET substrate was added using a Flying Reagent Dispenser, the plates were incubated at room temperature for 2 hours, and fluorescence intensity was measured by an Envision plate reader.
% is set by controls: 0 for no effect and ±100 for the full control effect.

Row | Structure (SMILES) | Potency | activation
1 | CC1CC(OC(=O)c2ccccc2O)CC(C)(C)C1 (stereo not given) | inactive | 
2 | CCOC(=O)c1ccc(O)c(O)c1 |  | -3.05% [at 30.3 µM] (inactive)
3 | CC(C)CC(O)Cc1ccccc1 (stereo not given) |  | 0.144% (inactive)
4 | O=C1OC[C@H](Cc2cccc(O)c2)[C@H]1Cc1cccc(O)c1 |  | -3.28% [at 30.3 µM] (inactive)
5 | N#Cc1ccc(C2CCCc3cncn32)cc1 (stereo not given) |  | 2.1% [at 30.3 µM] (inactive)
6 | CCCCCCCCCCCCCCCC[N+](C)(C)CC |  | 7.56% [at 30.3 µM] (inactive)
7 | O=c1c(-c2ccc(O)cc2)coc2cc(O)ccc12 | inactive | 
8 | COc1cc(C(=S)N2CCOCC2)ccc1O |  | -0.164% [at 30.3 µM] (inactive)
9 | COC(CC(C)CCCC(C)(C)O)OC (stereo not given) |  | 2.41% (inactive)
10 | CCCCNc1ccccc1 |  | 2.67% (inactive)
11 | O=C(O)c1cccc(C[C@@H]2COc3ccc(OCc4nc5cc(F)ccc5s4)cc3[C@@H]2O)c1 |  | 4.67% (inactive)
12 | O=C(O)CCc1ccccc1 |  | 1.18% (inactive)
13 | CC(=O)Nc1ccc(C)cc1 |  | -0.668% (inactive)
14 | CCCOCCC |  | 0.568% (inactive)
15 | O[C@@H]([C@H](O)[C@H](O)CBr)[C@H](O)CBr |  | -0.497% (inactive)
16 | CCOC(=O)c1ccc(C)cc1 |  | 0.109% (inactive)
17 | Cc1ccc(S(=O)(=O)NC(=O)NC2CCCCCCC2)cc1 |  | 1.18% [at 30.3 µM] (inactive)
18 | Cc1ccccc1S(=O)(=O)O |  | -1.21% (inactive)
19 | CO[Si](CCCNCCNCCN)(OC)OC |  | -3.93% (inactive)
20 | Clc1nc(Cl)c(Cl)c(Cl)c1Cl | inactive | 

Row | Structure (SMILES) | Potency | activation
21 | COc1cc(N)c(Cl)cc1C(=O)NC1CCN(Cc2ccccc2)CC1 |  | -0.2% [at 30.3 µM] (inactive)
22 | O=C1NC2NC(=O)NC2N1 (stereo not given) |  | 0.214% (inactive)
23 | C=CCOc1cc(Cl)ccc1C(=O)NCCN(CC)CC |  | -2.12% [at 30.3 µM] (inactive)
24 | CC(C[N+](C)(C)C)OC(N)=O (stereo not given) |  | -1.26% [at 30.3 µM] (inactive)
25 | CCCCCCCCCCCCC(=O)O |  | 0.203% (inactive)
26 | Nc1ncnc2c1ncn2Cc1c(F)cccc1Cl |  | 0.378% [at 30.3 µM] (inactive)
27 | COCCCOc1ccnc(CS(=O)c2nc3ccccc3[nH]2)c1C (stereo not given) | inactive | 
28 | Cc1ccc(S(=O)(=O)NC(=O)NC2CCCC2)cc1 |  | 0.369% [at 30.3 µM] (inactive)
29 | NCC1(Cc2noc(=O)[nH]2)CCCCC1 |  | -0.166% (inactive)
30 | Nc1ncnc2c1ncn2[C@@H]1O[C@H](COP(=O)(O)O)[C@@H](O)[C@H]1O |  | 2.58% [at 30.3 µM] (inactive)
31 | CN(C)c1cc(NC(=O)CNC(C)(C)C)c(O)c2c1C[C@H]1C[C@H]3[C@H](N(C)C)C(=O)C(C(N)=O)=C(O)[C@@]3(O)C(=O)C1=C2O |  | -2.35% [at 30.3 µM] (inactive)
32 | CCO/C([O-])=N/c1c[n+](N2CCOCC2)no1 |  | 0.101% [at 30.3 µM] (inactive)
33 | CC(C=O)Cc1ccc(C(C)(C)C)cc1 (stereo not given) | inactive | 
34 | Cc1[nH]cnc1-c1ccc(Cl)cc1 |  | 0.13% [at 30.3 µM] (inactive)
35 | CCCCCCCCSCCO |  | -2.69% (inactive)
36 | C[C@H]1C[C@H](O)c2ccsc2S1(=O)=O |  | 1.39% [at 30.3 µM] (inactive)
37 | CC1(C)O[C@H]2CC(=O)OC[C@]23[C@H]2CC[C@@]4(C)[C@H](c5ccoc5)OC(=O)[C@H]5O[C@]54[C@]2(C)C(=O)C[C@@H]13 |  | 0.366% [at 30.3 µM] (inactive)
38 | CCCCc1ccc2cccc(S(=O)(=O)O)c2c1 |  | -2.6% (inactive)
39 | CN(C)CCCNCCCN(C)C |  | -1.69% (inactive)
40 | CC(C(=O)O)c1cccc(C(=O)c2ccccc2)c1 (stereo not given) |  | -1.35% [at 30.3 µM] (inactive)
